Results filed as inconclusive are left out. The source made the active and inactive calls. Calls follow the shape of the dose curve; as a rule, active = well fitted inhibition curve with a large enough effect; inconclusive = small, poorly fitted or top-dose-only effect; inactive = flat fitted curve, though single readings scatter.
Experiments:
[1] = target: Glutathione peroxidase 1 (Homo sapiens) (UniProt P07203); assay: Primary qHTS Assay for Inhibitors of Recombinant Selenoprotein Glutathione Peroxidase 1 (GPX1) (AID 1845191); also: nearly all actives have a fitted effect of over 65% in size
In short: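 GPX1 10 nM, GR 100 nM, GSH 1 mM, NADPH 0.5 mM, CHP 0.5 mM (final). 30-min cpd preincubation, RT. Ex340/Em450 read t=0, t=15 min.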

[2] = target: Phospholipid hydroperoxide glutathione peroxidase GPX4 (Homo sapiens) (UniProt P36969); assay: Primary qHTS Assay for Inhibitors of Recombinant Selenoprotein Glutathione Peroxidase 4 (GPX4) (AID 1845192); also: nearly all actives have a fitted effect of over 65% in size; as to activity change, negative = inhibition: series mostly up to about 50 µM; % is scaled to controls: 0 for no effect and ±100 for the full control effect
In short: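 qHTS, GR-coupled: GPX4 200 nM + cpd 30 min RT → GSH 1 mM, NADPH 0.5 mM, GR 100 nM → CHP 0.5 mM start; fluor 340/450 at t0 and t15 min; no-enzyme wells as control.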

[3] = target: Luciferin 4-monooxygenase (Photinus pyralis) (UniProt P08659); assay: Primary firefly luciferase (FLuc) qHTS assay for identification of artifact compounds. (AID 1845220); also: nearly all actives have a fitted effect of over 60% in size;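 as to activity change, negative = inhibition: series mostly up to about 54 µM; plate controls were DMSO vehicle for no effect and no enzyme for full effect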
In short: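 In this counter-screen for luciferase artifacts, test compounds met substrate (10 uM each luciferin and ATP) before 10 nM enzyme started the reaction. Light output was measured 5 min later.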

Glutathione peroxidase 1 (Homo sapiens), sequence (P07203 whole entry, looked up): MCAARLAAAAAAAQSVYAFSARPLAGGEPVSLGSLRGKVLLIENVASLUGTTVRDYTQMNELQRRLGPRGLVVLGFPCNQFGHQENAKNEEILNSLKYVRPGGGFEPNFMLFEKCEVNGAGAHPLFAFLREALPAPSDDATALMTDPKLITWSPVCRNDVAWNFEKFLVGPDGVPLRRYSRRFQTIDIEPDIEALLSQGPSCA
Phospholipid hydroperoxide glutathione peroxidase GPX4 (Homo sapiens), sequence (P36969 whole entry, looked up): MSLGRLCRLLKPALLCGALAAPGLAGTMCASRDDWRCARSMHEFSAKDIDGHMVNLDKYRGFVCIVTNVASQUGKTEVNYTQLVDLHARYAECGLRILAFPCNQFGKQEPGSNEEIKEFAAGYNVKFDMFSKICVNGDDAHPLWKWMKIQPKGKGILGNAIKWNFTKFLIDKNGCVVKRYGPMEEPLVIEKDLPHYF

CC12CC(c3ccoc3)OC(=O)C1CCC1(C)C2CCC(O)C1(C)O (stereo not drawn)
inactive: Potency [1] | Potency [2] | Potency [3]

CN1C(=O)N(c2cc(Cl)cc(Cl)c2)C(=O)[C@@]1(C)Cc1ccc(Br)cc1
inactive: Potency [1] | Potency [2] | Potency [3]

CC[C@@H](C)[C@H](N)C(=O)N1Cc2ccccc2C1
inactive: Potency [1] | Potency [2] | Potency [3]

C/C=C(\C)C(=O)OC[C@H]1O[C@H](O[C@H]2O[C@H](CO)[C@@H](O)[C@H](O)[C@H]2O[C@@H]2O[C@H](CO)[C@@H](O)[C@H](O)[C@H]2O)[C@H](O[C@@H]2O[C@H](CO)[C@@H](O)[C@H](O)[C@H]2O)[C@@H](O)[C@@H]1O
inactive: Potency [1] | Potency [2] | Potency [3]

O=C(/C=C/c1ccccc1)OC[C@H]1O[C@@H](OC(=O)c2cc(O)c(O)c(O)c2)[C@H](O)[C@@H](O)[C@@H]1O
inactive: Potency [1] | Potency [2] | Potency [3]

COc1ccccc1N1CCN(CCCCNC(=O)c2ccc(-c3cscn3)cc2)CC1
inactive: Potency [1] | Potency [2] | Potency [3]

COc1ccc(CCc2nc3cc(-c4c(C)noc4C)ccc3n2C[C@H](C)N2CCOCC2)cc1Cl
inactive: Potency [1] | Potency [2] | Potency [3]

O=C(/C=C/c1ccccc1)O[C@@H]1[C@@H](CO)O[C@@](CO)(O[C@H]2O[C@H](CO)[C@@H](O)[C@H](O)[C@H]2O)[C@H]1O
inactive: Potency [1] | Potency [2] | Potency [3]

Cc1onc(-c2ccccc2Cl)c1C(=O)N(C)c1ccc(Cl)cc1
inactive: Potency [1] | Potency [2] | Potency [3]

C=C1CC[C@@]2(OC1)O[C@H]1CC3[C@@H]4CC=C5C[C@@H](O)C[C@@H](O[C@@H]6OC[C@H](O)[C@H](O)[C@H]6O[C@@H]6O[C@@H](C)[C@H](O)[C@@H](O)[C@H]6O)[C@]5(C)C4CC[C@]3(C)[C@H]1[C@@H]2C (stereo partly drawn)
inactive: Potency [1] | Potency [2] | Potency [3]

C=C(CO)C(=O)O[C@H]1C[C@@]23O[C@@H]2CC/C(=C/[C@H]2OC(=O)C(=C)[C@H]12)CO[C@H]3O
inactive: Potency [1] | Potency [2] | Potency [3]

COc1ccc(NC(=O)c2ccc(-c3ccc(C(N)=O)cc3C)cc2)cc1N1CCN(C)CC1
inactive: Potency [1] | Potency [2] | Potency [3]

COC(=O)C1=COC(O[C@@H]2O[C@H](CO)[C@@H](O)[C@H](O)[C@H]2O)/C(=C\COC(=O)/C=C/c2ccccc2)C1CC(=O)OCCc1ccc(O)cc1 (stereo partly drawn)
inactive: Potency [1] | Potency [2] | Potency [3]

C/C(=C\CO)CC/C=C(\C)C(=O)O[C@@H]1O[C@H](CO)[C@@H](O)[C@H](O)[C@H]1O
inactive: Potency [1] | Potency [2] | Potency [3]

CC(=O)[C@@H]1C[C@H](C(C)(C)O[C@@H]2O[C@H](CO)[C@@H](O)[C@H](O)[C@H]2O)CC[C@@]2(CO)OC(=O)C[C@@H]12
inactive: Potency [1] | Potency [2] | Potency [3]

CC(=O)OCC1OC(OC2COC(OC3COC(OC4C(OC5C(CO)OC(OC6CCC7(C)C(CCC8(C)C7CC=C7C9CC(C)(C)CCC9(C(=O)OC9OC(CO)C(O)C(O)C9OC9OCC(OC%10OCC(O)(CO)C%10O)C(O)C9O)C(O)CC78C)C6(C)C)C(O)C5O)OCC(O)C4O)C(O)C3O)C(O)C2O)C(OC(=O)/C=C/c2ccccc2)C(O)C1OC(C)=O (stereo not drawn)
inactive: Potency [1] | Potency [2] | activity change, negative = inhibition [3] 4.52% [at 6.45 µM]

N#CN1CCC[C@@H](n2nc(-c3ccc(Oc4ccc(F)cc4F)cc3)c(C(N)=O)c2N)C1
inactive: Potency [1] | Potency [2] | Potency [3]

CC(C)=C1C[C@@]2(C)C(=CC1=O)CC[C@@H](O)[C@@H]2C
inactive: Potency [1] | Potency [2] | Potency [3]

C/C=C/C=C/C1=C2C(=O)C3(C)C4C(C(=O)CC(O)/C=C/C)=C(O1)C1(C)C2C2(C)OC1(O)C4(C)OC23O (stereo not drawn)
inactive: Potency [1] | Potency [2] | Potency [3]

CCNC(=O)OC1CCN(c2nncc3cc(OC)c(OC)cc23)CC1
inactive: Potency [1] | Potency [2] | Potency [3]

COc1cc2c(cc1O)C(c1ccc(O)cc1)C(C)C(C)C2 (stereo not drawn)
inactive: Potency [1] | Potency [2] | Potency [3]

C=CC(C)(O)C1CC2C3(C)CCCC(C)(C)C3C(O)C(O)C2(C)O1 (stereo not drawn)
inactive: Potency [1] | Potency [2] | Potency [3]

CC1(C)CC[C@]2(C(=O)O[C@@H]3O[C@H](CO)[C@@H](O)[C@H](O)[C@H]3O)CC[C@]3(C)C(=CCC4[C@@]5(C)C[C@H](O)[C@H](O[C@@H]6O[C@H](C(=O)O)[C@@H](O)[C@H](O)[C@H]6O)[C@@](C)(CO)C5CC[C@]43C)C2C1 (stereo partly drawn)
inactive: Potency [1] | Potency [2] | outcome [3] inactive [at 11.6 µM]

C[C@@H]1C[C@@H](O)[C@@]23CO[C@]2(CO)CCC[C@@H]3[C@@]12C[C@@H](c1ccoc1)OC2=O
inactive: Potency [1] | Potency [2] | Potency [3]

C/C(=C\CCC(C)CCO)C(=O)OC[C@H]1O[C@@H](O[C@@H]2OC=C(C(=O)O)[C@H]3CC[C@](C)(O)[C@@H]23)C(O)[C@@H](O)C1O (stereo partly drawn)
inactive: Potency [1] | Potency [2] | Potency [3]

C=C(COC(=O)CC(C)C)C1Cc2cc(C(C)=O)ccc2O1 (stereo not drawn)
inactive: Potency [1] | Potency [2] | Potency [3]

C[C@H]1CCN2C[C@]34C[C@@]5(C(=O)Nc6c5ccc5c6OC=CC(C)(C)O5)C(C)(C)C3C[C@]12C(=O)N4C (stereo partly drawn)
inactive: Potency [1] | Potency [2] | Potency [3]

COCC1OC(n2cnc3c(=O)[nH]cnc32)C(O)C1O (stereo not drawn)
inactive: Potency [1] | Potency [2] | Potency [3]

COc1ccc(/C=C/C(=O)N2CCCC2)cc1
inactive: Potency [1] | Potency [2] | Potency [3]

Cn1nccc1-c1ccccc1Oc1ccc(S(=O)(=O)Nc2nccs2)cc1C#N
inactive: Potency [1] | Potency [2] | Potency [3]

COC(=O)Cn1nc(-c2cccc(OC)c2)c2ccccc21
inactive: Potency [1] | Potency [2] | Potency [3]

O=C(OC[C@H]1O[C@H](O[C@H]2CO[C@H](CO)[C@@H](O)[C@@H]2O)[C@H](O)[C@@H](O)[C@H]1O)c1ccccc1
inactive: Potency [1] | Potency [2] | Potency [3]

C[C@@H]1[C@H](O)[C@@H]2OC(=O)C3=C2[C@H](CCC3)[C@@]12C[C@@H](c1ccoc1)OC2=O
inactive: Potency [1] | Potency [2] | Potency [3]

C=C(C(=O)O)[C@@H]1CC[C@@]2(C)CC[C@@H](O)C(=C)C2C1 (stereo partly drawn)
inactive: Potency [1] | Potency [2] | Potency [3]

CC/C=C\[C@H](O)[C@H](O)C1=C(C)C(=O)[C@]2(O1)C(=O)N[C@@](O)(C(=O)c1ccccc1)[C@@H]2O
inactive: Potency [1] | Potency [2] | Potency [3]

CC1=CC(=O)C2C(C)(C)CCC[C@]2(C)[C@H]1CC[C@H](C)CC(=O)O (stereo partly drawn)
inactive: Potency [1] | Potency [2] | Potency [3]

OC[C@H]1O[C@@H](O[C@H]2[C@H](O)[C@@H](CO)O[C@@H](OCc3ccccc3)[C@@H]2O[C@@H]2OC[C@](O)(CO)[C@H]2O)[C@H](O)[C@@H](O)[C@@H]1O
inactive: Potency [1] | Potency [2] | Potency [3]

C=C1C(OC(C)=O)[C@@]23CCC4[C@](C)(C(=O)O)CCC[C@@]4(C)[C@]2(O)CC[C@H]1C3 (stereo partly drawn)
inactive: Potency [1] | Potency [2] | Potency [3]

Cc1cc(Cn2cnc3c2CC(C(=O)O)N(C(=O)C(c2ccccc2)c2ccccc2)C3)ccc1N(C)C (stereo not drawn)
inactive: Potency [1] | Potency [2] | Potency [3]

CC1=C2CC(=O)C(C)CC/C=C(\C)CC2OC1=O (stereo not drawn)
inactive: Potency [1] | Potency [2] | Potency [3]

CC1CCC23COC(=O)C2=CC(O)CC3C1(C)CCc1ccoc1 (stereo not drawn)
inactive: Potency [1] | Potency [2] | Potency [3]

COc1cc(C(CO)CO[C@@H]2O[C@H](CO)[C@@H](O)[C@H](O)[C@H]2O)ccc1O (stereo partly drawn)
inactive: Potency [1] | Potency [2] | Potency [3]

C=C(C)[C@@H]1CC[C@]2(C)CC[C@]3(C)C(CCC4[C@@]5(C)CC[C@H](O)C(C)(C)C5CC[C@]43C)C12 (stereo partly drawn)
inactive: Potency [1] | Potency [2] | Potency [3]

CC1(C)CCC2(C(=O)O)C(O)CC3(C)C(=CCC4C5(C)CCC(OC6OC(CO)C(O)C(O)C6OC6OC(CO)C(O)C(O)C6OC6OCC(O)(CO)C6O)C(C)(C)C5CCC43C)C2C1 (stereo not drawn)
inactive: Potency [1] | Potency [2] | outcome [3] inactive [at 11.6 µM]

COc1cccc(CNc2ccc(S(=O)(=O)Nc3nc4ccccc4s3)cc2)c1O
inactive: Potency [1] | Potency [2] | Potency [3]

C[C@@H]1[C@H]2[C@H](O[C@@H]3O[C@H](CO)[C@@H](O)[C@H](O)[C@H]3O)OC=C(C(=O)O)[C@H]2C[C@@H]1OC(=O)/C=C/c1ccc(O)cc1
inactive: Potency [1] | Potency [2] | Potency [3]

CC1CC(O)/C=C/C(O)/C=C\C(=O)O1 (stereo not drawn)
inactive: Potency [1] | Potency [2] | Potency [3]

COc1cc(Nc2nc3c(s2)CCCC3c2ccccc2)ccc1-n1cnc(C)c1 (stereo not drawn)
inactive: Potency [1] | Potency [2] | outcome [3] inactive [at 11.6 µM]

CC(O)CCc1ccc(O[C@@H]2O[C@H](CO)[C@@H](O)[C@H](O)[C@H]2O)cc1 (stereo partly drawn)
inactive: Potency [1] | Potency [2] | Potency [3]

C[C@]12CC/C(=N\OCC(=O)O)C=C1CC[C@@H]1[C@@H]2[C@@H](O)C[C@@]2(C)[C@H]1CC[C@]2(O)C(=O)CO
inactive: Potency [1] | Potency [2] | Potency [3]

C=CCc1cc(OC)c(OC(C)C(O)c2ccc(O)c(OC)c2)c(OC)c1 (stereo not drawn)
inactive: Potency [1] | Potency [2] | Potency [3]

CC1(C)CC[C@]2(C(=O)O[C@@H]3O[C@H](CO)[C@@H](O)[C@H](O)[C@H]3O)CC[C@]3(C)C(=CCC4[C@@]5(C)C[C@H](O)[C@H](O[C@@H]6OC[C@@H](O)[C@H](O)[C@H]6O)[C@@](C)(CO)C5CC[C@]43C)C2C1 (stereo partly drawn)
inactive: Potency [1] | Potency [2] | outcome [3] inactive [at 11.6 µM]

C/C=C(\C)C(=O)OC1C(C)C2(O)C3C=C(C)C(=O)C3CC(CO)=CC2C2C(C)(C)C12OC(C)=O (stereo not drawn)
inactive: Potency [1] | Potency [2] | Potency [3]

CC(C)=CCc1cc(O[C@@H]2O[C@H](CO[C@@H]3OC[C@](O)(CO)[C@H]3O)[C@@H](O)[C@H](O)[C@H]2O)ccc1O
inactive: Potency [1] | Potency [2] | Potency [3]

CCCc1[nH]nc2c1C(c1cc(Cl)cc(Cl)c1O)C(C#N)=C(N)O2 (stereo not drawn)
inactive: Potency [1] | Potency [2] | Potency [3]

Cc1c(C)c(NCC(=O)N(C)C2CCN(Cc3ccc(C(N)=O)cc3)CC2)c(C)c(C)c1N
inactive: Potency [1] | Potency [2] | Potency [3]
